Laboratory results reported in PubChem BioAssay (Tox21).
Values without a mark were called inactive. Results filed as inconclusive are left out. A call without a number means that no potency is given here. Active and inactive are the calls of the source. Unless noted, calls follow the shape of the full dose curve.

Tests used:
[1] = Nuclear factor erythroid 2-related factor 2/antioxidant responsive element (Nrf2/ARE) small molecule agonists: luciferase reporter gene qHTS assay in human keratinocytes (AID 1919969); also: nearly all actives have a fitted effect of over 35% in size
[2] = target: Gonadotropin-releasing hormone receptor (Homo sapiens) (UniProt P30968); test: Human gonadotropin-releasing hormone receptor (GnRHR) small molecule agonists, calcium flux assay in GnRHR-HEK293 cells (AID 1920063); also: nearly all actives have a fitted effect of over 35% in size
Procedure, shortened: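 We seeded human GnRHR-expressing HEK293 cells for 18 hours, loaded them with calcium dye for an hour at 37 C, added test compounds, and recorded fluorescence intensity kinetically for three minutes.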

[3] = target: KiSS-1 receptor (Homo sapiens) (UniProt Q969F8); test: Human kisspeptin (KISS1R) small molecule agonists, calcium flux assay in KISS1R-HEK293 cells (AID 1920064; active = well fitted activation curve with a large enough effect in the repeat runs)
Procedure, shortened: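 Kinetic calcium assay, 1 s sampling over 3 min at Ex/Em 480/540, in HEK293 cells engineered with human KISS1R; compounds delivered in DMSO after 1 h dye loading.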

[4] = G protein-coupled receptor (GPCR) small molecule agonists, calcium flux assay: HEK293 wild type cell line counter screen (AID 1920065)
Procedure, shortened: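 Calcium-sensitive dye, loaded 1 h at 37 C into cells cultured 18 h, reports compound-evoked calcium release as fluorescence (Ex/Em 480/540), measured over 3 min. Agonist mode; 15-point titrations, triplicate.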

[5] = p53 small molecule agonists, cell-based qHTS assay with human liver microsomes (AID 1963577);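 also: p53 response element beta-lactamase reporter cells with liver microsomes plus NADPH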
Procedure, shortened: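 HLM-supplemented p53RE-bla reporter assay: 16 h compound exposure at 37 C, microsomes and NADPH each 0.5 mg/mL final, read by fluorescence intensity.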

[6] = p53 small molecule agonists, cell-based qHTS assay with rat liver microsomes (AID 1963578)
Procedure, shortened: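 Quantitative HTS of the Tox21 10K library: p53RE-bla cells, rat liver microsomes plus NADPH at 0.5 mg/mL final each, 16 h at 37 C, beta-lactamase fluorescence detection.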

[7] = p53 small molecule agonists, cell-based qHTS assay with human liver microsomes: qHTS cell viability counter screen (AID 1963579); also: nearly all actives have a fitted effect of over 45% in size; also: potency is read from the fitted curve at half-maximal effect
Procedure, shortened: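 Viability of p53RE-bla cells is measured as CellTiter-Glo luminescence following a 16 h, 37 C incubation with compound, liver microsomes from human donors and NADPH.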

[8] = p53 small molecule agonists, cell-based qHTS assay with rat liver microsomes: qHTS cell viability counter screen (AID 1963580); also: nearly all actives have a fitted effect of over 45% in size; also: potency is read from the fitted curve at half-maximal effect
Procedure, shortened: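 In HCT-116 cells carrying a p53 response element-bla reporter, compounds were metabolically activated in situ by rat liver microsomes with NADPH over 16 h. Cell ATP content then served as the cytotoxicity measure.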

[9] = p53 small molecule agonists, cell-based qHTS assay: qHTS cell viability counter screen (AID 1963581); also: nearly all actives have a fitted effect of over 45% in size; also: potency is read from the fitted curve at half-maximal effect
Procedure, shortened: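 Following 5 h attachment, HCT-116 p53RE-bla cells took up compound for 16 h at 37 C; the reporter was read with B/G FRET substrate (2 h RT), and viability then via CellTiter-Glo ATP luminescence.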

[10] = target: 5-hydroxytryptamine receptor 2A (Homo sapiens) (UniProt P28223); test: 5-hydroxytryptamine receptor 2A (HTR2A) small molecule antagonists, cell-based qHTS assay (AID 1963586); also: nearly all actives have a fitted effect of over 45% in size
Procedure, shortened: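 Antagonist-mode intracellular calcium assay: DOI (4 nM) added after 5 min compound pre-incubation at room temperature to dye-loaded HTR2A-CHO cells. Fluorescence followed for 3 min, sampled every second.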

[11] = target: 5-hydroxytryptamine receptor 2A (Homo sapiens) (UniProt P28223); test: 5-hydroxytryptamine receptor 2A (HTR2A) small molecule agonists, cell-based qHTS assay (AID 1963587); also: nearly all actives have a fitted effect of over 30% in size
Procedure, shortened: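 HTR2A-CHO cells, plated 18 h at 37 C/5% CO2, dye-loaded 1 h at 37 C; compounds in DMSO added by pin tool (agonist mode). Intracellular calcium flux read as kinetic fluorescence on FDSS over 2 min at 1 s intervals.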

[12] = target: Muscarinic acetylcholine receptor M1 (Homo sapiens) (UniProt P11229); test: Cholinergic receptor muscarinic 1 (CHRM1) small molecule antagonists, cell-based qHTS assay (AID 1963588); also: nearly all actives have a fitted effect of over 40% in size
Procedure, shortened: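 CHRM1-CHO calcium-flux assay, antagonist mode. Cells were seeded 18 h, dye-loaded 1 h at 37 C and given compound for 5 min at RT, then acetylcholine was added at 50nM. FDSS fluorescence was read 3 min; 15 concentrations, three runs.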

[13] = target: Beta-2 adrenergic receptor (Homo sapiens) (UniProt P07550); test: Adrenergic beta2 receptor (ADRB2) small molecule antagonists, cell-based qHTS assay (AID 1963592); also: series mostly up to about 92 µM; nearly all actives have a fitted effect of over 50% in size
Procedure, shortened: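 Cells (CHO, stable ADRB2 overexpression) incubated 18-20hr at 37C; compounds added from DMSO; agonist mix (1nM isoproterenol, 100uM IBMX, 25uM Ro-20-1724) added; 0.5hr RT; d2-cAMP and anti-cAMP-cryptate added; 1hr RT; 665/615 nm read.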

[14] = target: Beta-2 adrenergic receptor (Homo sapiens) (UniProt P07550); test: Adrenergic beta2 receptor (ADRB2) small molecule agonists, cell-based qHTS assay (AID 1963593);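 also: CHO cells stably overexpressing human ADRB2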
Procedure, shortened: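 CHO cells stably over-expressing ADRB2 were plated overnight at 37C, then dosed with compounds plus a stimulation mix containing 100uM IBMX and 25uM Ro-20-1724 for 0.5hr at room temperature. cAMP was measured by HTRF competition, 1hr.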

[15] = target: D(2) dopamine receptor (Homo sapiens) (UniProt P14416); test: Dopamine D2 receptor (DRD2) small molecule agonists, cell-based qHTS assay (AID 1963594); also: nearly all actives have a fitted effect of over 35% in size
Procedure, shortened: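 HEK293 cells stably expressing DRD2 were cultured 24 h at 37 C, then given Ro20-1724 (0.1 mM final) and compounds for 10 min at room temperature. NKH477 (200nM) was then added for 30 min. cAMP was read by HTRF.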

[16] = target: D(2) dopamine receptor (Homo sapiens) (UniProt P14416); test: Dopamine D2 receptor (DRD2) small molecule antagonists, cell-based qHTS assay (AID 1963595; active = well fitted inhibition curve with a large enough effect in the signal ratio in the repeat runs, with a control signal flat; the % refers to the signal ratio)
Procedure, shortened: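 HEK293 cells stably expressing DRD2, preincubated with 0.1 mM Ro20-1724 and compounds 10 min, were stimulated with 200 nM NKH477 plus 12 nM quinpirole for 30 min at room temperature; cAMP measured by HTRF (665/620 nm).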

[17] = target: Muscarinic acetylcholine receptor M1 (Homo sapiens) (UniProt P11229); test: Cholinergic receptor muscarinic 1 (CHRM1) small molecule agonists, cell-based qHTS assay (AID 1963589); also: nearly all actives have a fitted effect of over 35% in size
Procedure, shortened: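 Measures agonist-induced intracellular calcium rise. Stable human CHRM1 CHO line, 1 h dye load at 37 C, compounds from DMSO, kinetic fluorescence read.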

[18] = cAMP Responsive Elements (CRE) small molecule agonists, cell-based qHTS assay (AID 1963590)
Procedure, shortened: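 A CRE-responsive beta-lactamase reporter in HEK 293T cells was used. Treatment ran 3 h at 37 C; detection used LiveBLAzer B/G FRET substrate for 2 h at room temperature.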

[19] = cAMP Responsive Elements (CRE) small molecule antagonists, cell-based qHTS assay (AID 1963591; active = well fitted inhibition curve with a large enough effect in the signal ratio in the repeat runs, not every such curve was filed as active; the % refers to the signal ratio)
Procedure, shortened: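 HEK293T cells carrying a CRE-driven beta-lactamase reporter receive compound and NKH477 (0.25 uM final) for 3 h. Fluorescence from LiveBLAzer B/G FRET substrate is read after 2 h at room temperature.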

[20] = p53 small molecule agonists, cell-based qHTS assay (AID 1963582; active = well fitted activation curve with a large enough effect in the signal ratio in the repeat runs, not every such curve was filed as active; the % refers to the signal ratio)
Procedure, shortened: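 In this cell-based concentration-response screen, a p53 response element drives beta-lactamase; cells received DMSO-borne compounds after 5 h culture and were incubated a further 16 h before FRET substrate development.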

KiSS-1 receptor (Homo sapiens), sequence (Q969F8 whole entry, looked up): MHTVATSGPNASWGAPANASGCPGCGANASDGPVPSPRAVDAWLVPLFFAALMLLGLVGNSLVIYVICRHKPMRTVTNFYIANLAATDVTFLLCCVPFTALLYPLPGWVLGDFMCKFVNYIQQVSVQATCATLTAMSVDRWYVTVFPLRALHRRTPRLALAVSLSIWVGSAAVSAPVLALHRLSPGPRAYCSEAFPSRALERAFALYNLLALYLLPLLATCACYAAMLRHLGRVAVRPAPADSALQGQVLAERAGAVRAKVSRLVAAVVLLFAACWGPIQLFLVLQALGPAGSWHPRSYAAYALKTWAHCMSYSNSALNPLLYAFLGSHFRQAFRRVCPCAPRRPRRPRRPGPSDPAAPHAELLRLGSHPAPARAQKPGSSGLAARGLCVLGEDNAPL
D(2) dopamine receptor (Homo sapiens), sequence (P14416 whole entry, looked up): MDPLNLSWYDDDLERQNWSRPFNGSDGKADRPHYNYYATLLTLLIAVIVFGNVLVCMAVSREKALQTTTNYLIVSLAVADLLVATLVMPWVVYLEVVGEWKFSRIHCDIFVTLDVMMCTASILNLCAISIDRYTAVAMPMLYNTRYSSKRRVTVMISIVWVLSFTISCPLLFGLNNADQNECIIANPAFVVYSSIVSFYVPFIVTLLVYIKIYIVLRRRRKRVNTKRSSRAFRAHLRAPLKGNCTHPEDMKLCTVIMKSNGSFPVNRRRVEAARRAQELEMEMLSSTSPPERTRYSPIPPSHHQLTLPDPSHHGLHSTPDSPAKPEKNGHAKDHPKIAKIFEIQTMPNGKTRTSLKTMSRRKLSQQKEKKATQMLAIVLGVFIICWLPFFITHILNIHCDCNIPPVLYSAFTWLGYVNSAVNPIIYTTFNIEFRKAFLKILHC
Beta-2 adrenergic receptor (Homo sapiens), sequence (P07550 whole entry, looked up): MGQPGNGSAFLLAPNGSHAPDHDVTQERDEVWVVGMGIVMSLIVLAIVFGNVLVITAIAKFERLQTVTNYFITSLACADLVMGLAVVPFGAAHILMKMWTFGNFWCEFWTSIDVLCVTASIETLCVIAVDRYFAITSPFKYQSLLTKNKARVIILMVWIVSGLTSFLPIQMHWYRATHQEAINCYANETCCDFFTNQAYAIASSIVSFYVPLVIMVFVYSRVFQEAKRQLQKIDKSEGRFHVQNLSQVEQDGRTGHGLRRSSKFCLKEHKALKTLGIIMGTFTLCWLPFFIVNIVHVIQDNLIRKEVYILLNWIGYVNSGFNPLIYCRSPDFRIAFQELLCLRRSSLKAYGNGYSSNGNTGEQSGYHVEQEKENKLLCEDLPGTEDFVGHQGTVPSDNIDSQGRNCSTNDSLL
Gonadotropin-releasing hormone receptor (Homo sapiens), sequence (P30968 whole entry, looked up): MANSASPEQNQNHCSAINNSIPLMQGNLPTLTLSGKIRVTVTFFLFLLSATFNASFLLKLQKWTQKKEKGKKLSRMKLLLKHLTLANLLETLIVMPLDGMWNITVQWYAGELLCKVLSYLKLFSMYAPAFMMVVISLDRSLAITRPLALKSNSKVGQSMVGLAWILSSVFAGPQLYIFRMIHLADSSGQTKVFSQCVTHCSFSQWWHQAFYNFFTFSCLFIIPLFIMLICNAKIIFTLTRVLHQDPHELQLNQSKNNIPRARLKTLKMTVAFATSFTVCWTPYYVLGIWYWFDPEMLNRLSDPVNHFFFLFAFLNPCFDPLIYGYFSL
Muscarinic acetylcholine receptor M1 (Homo sapiens), sequence (P11229 whole entry, looked up): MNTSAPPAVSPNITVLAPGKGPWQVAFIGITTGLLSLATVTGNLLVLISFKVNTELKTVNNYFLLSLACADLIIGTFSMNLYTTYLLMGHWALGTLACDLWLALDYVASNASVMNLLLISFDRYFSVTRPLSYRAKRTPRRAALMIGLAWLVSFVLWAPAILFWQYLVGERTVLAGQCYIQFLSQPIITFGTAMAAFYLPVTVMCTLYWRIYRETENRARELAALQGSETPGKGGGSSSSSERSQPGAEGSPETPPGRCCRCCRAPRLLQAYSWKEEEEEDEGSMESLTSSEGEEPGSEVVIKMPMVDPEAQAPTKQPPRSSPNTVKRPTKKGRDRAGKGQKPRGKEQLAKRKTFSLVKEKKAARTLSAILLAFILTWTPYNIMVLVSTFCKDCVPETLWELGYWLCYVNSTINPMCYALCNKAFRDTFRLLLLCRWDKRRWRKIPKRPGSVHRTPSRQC
5-hydroxytryptamine receptor 2A (Homo sapiens), sequence (P28223 whole entry, looked up): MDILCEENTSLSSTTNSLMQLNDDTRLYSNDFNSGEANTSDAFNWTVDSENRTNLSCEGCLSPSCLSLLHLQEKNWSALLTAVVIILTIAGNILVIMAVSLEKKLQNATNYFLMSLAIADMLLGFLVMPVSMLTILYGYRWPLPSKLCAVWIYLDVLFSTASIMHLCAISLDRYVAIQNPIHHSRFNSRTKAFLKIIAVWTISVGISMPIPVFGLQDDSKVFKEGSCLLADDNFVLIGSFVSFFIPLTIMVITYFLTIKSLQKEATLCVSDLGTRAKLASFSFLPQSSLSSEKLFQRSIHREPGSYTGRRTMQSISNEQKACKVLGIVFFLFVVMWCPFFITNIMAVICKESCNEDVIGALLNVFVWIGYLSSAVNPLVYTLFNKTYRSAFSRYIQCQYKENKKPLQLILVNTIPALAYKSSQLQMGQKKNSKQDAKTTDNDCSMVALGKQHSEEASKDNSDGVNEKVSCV

With Cc1oc(-c2ccccc2)nc1CCOc1ccc(C[C@H](Nc2ccccc2C(=O)c2ccccc2)C(=O)O)cc1 the Potency [1] was “inactive”, the Potency [2] was “inactive” and the outcome [3] was “inactive”. For the same compound, the outcome [4] was “inactive”, the Potency [5] was “inactive” and the Potency [6] was “inactive”. For the same compound, the Potency [7] was 28.9 µM (active), the Potency [8] was 45.8 µM (active) and the Potency [9] was 20.4 µM (active). For the same compound, the Potency [10] was “inactive”, the Potency [11] was “inactive” and the Potency [12] was “inactive”. The Potency [13] was “inactive”, the Potency [14] was “inactive” and the Potency [15] was “inactive”. For the same compound, the Potency [16] was “inactive”.

With CC(C)NCCCC1(C(N)=O)c2ccccc2-c2ccccc21 the Potency [1] was “inactive”, the Potency [2] was “inactive” and the outcome [3] was “inactive”. The outcome [4] was “inactive”, the Potency [5] was “inactive” and the Potency [6] was “inactive”. For the same compound, the Potency [7] was “inactive”, the Potency [8] was “inactive” and the Potency [9] was “inactive”. The Potency [11] was “inactive”, the Potency [17] was “inactive” and the Potency [18] was “inactive”. For the same compound, the Potency [19] was “inactive”, the Potency [13] was “inactive” and the Potency [14] was “inactive”. The Potency [16] was “inactive”.

With Cc1nnc(C(=O)NC(C)(C)c2nc(C(=O)NCc3ccc(F)cc3)c(O)c(=O)n2C)o1 the Potency [1] was “inactive”, the Potency [2] was “inactive” and the outcome [3] was “inactive”. For the same compound, the outcome [4] was “inactive”, the Potency [5] was “inactive” and the Potency [7] was “inactive”. The Potency [8] was “inactive”, the Potency [9] was “inactive” and the Potency [20] was “inactive”. The Potency [11] was “inactive”, the Potency [12] was “inactive” and the Potency [17] was “inactive”. For the same compound, the Potency [19] was “inactive”, the Potency [13] was “inactive” and the Potency [16] was “inactive”.

For CCC(CO)(CO)[N+](=O)[O-], the Potency [1] was “inactive”, the Potency [2] was “inactive” and the outcome [3] was “inactive”. For the same compound, the outcome [4] was “inactive”, the Potency [6] was “inactive” and the Potency [7] was “inactive”. For the same compound, the Potency [8] was “inactive”, the Potency [9] was “inactive” and the Potency [20] was “inactive”. The Potency [10] was “inactive”, the Potency [11] was “inactive” and the Potency [12] was “inactive”. The Potency [18] was “inactive”, the Potency [19] was “inactive” and the Potency [13] was “inactive”. The Potency [14] was “inactive” and the Potency [15] was “inactive”.

With Cc1c(Cn2ccnc2)c2ccccc2n1CCC(=O)O the Potency [1] was “inactive”, the Potency [2] was “inactive” and the outcome [3] was “inactive”. The outcome [4] was “inactive”, the Potency [5] was “inactive” and the Potency [6] was “inactive”. The Potency [8] was “inactive”, the Potency [9] was “inactive” and the Potency [20] was “inactive”. For the same compound, the Potency [10] was “inactive”, the Potency [11] was “inactive” and the Potency [12] was “inactive”. The Potency [17] was “inactive”, the Potency [18] was “inactive” and the Potency [19] was “inactive”. For the same compound, the Potency [13] was “inactive”, the Potency [15] was “inactive” and the Potency [16] was “inactive”.

For C[N+]1(CC2COC(c3ccccc3)(c3ccccc3)O2)CCCCC1 (centres undefined), the activity, positive = activation [1] was -7.02% [at 19 µM], the activity change [2] was -0.634% [at 11.8 µM, hits give high values] and the activation [3] was -1.44% [at 15.8 µM]. The activation [4] was 0.724% [at 11.8 µM], the activation [6] was -0.64% [at 13.6 µM] and the activity change, negative = cytotoxicity [7] was -12% [at 13.5 µM]. For the same compound, the activity change, negative = cytotoxicity [8] was 4.65% [at 13.5 µM], the activity change, negative = cytotoxicity [9] was -20.9% [at 13.5 µM] and the activation [20] was 0.97% [at 13.5 µM]. The activity, negative = inhibition [10] was -7.46% [at 12.7 µM], the activation [11] was -9.9% [at 15.9 µM] and the activation [17] was 10.6% [at 15.8 µM]. For the same compound, the activation [18] was -0.37% [at 19 µM], the activity change, negative = inhibition [19] was 1.85% [at 18.9 µM] and the activity change, negative = inhibition [13] was -7.43% [at 19 µM]. The Potency [14] was “inactive” and the activity change, negative = inhibition [16] was 7.28% [at 18.9 µM].
